Bioassay records as filed in PubChem BioAssay.
A selection: hits, their analogues and other compounds. The true share with any hit is near 3.5%.
Mtb FBA inh – Mtb FBA enzyme inhibitors, primary screen, biochemical, fluorescence, strain H37Rv. Fructose-bisphosphate aldolase (Mycobacterium tuberculosis (strain ATCC 25618 / H37Rv)), …. purified M. tuberculosis FBA, fluorescence read-out. inhibition, % at 1 µM. hit rate 2.3% among 360,000; in the data active = inhibition above about 27%
FadD28 binding – inhibitors of FadD28 bisubstrate probe binding, primary screen, biochemical, fluorescence polarization, single point; inhibition, % at 12.5 µM; hit rate 0.22% among 360,000; in the data active = inhibition above about 8.5%, passing the limit was not always enough; inconclusive = no clear call, values can overlap the other calls
Rv3671c protease – Rv3671c serine protease inhibitors, primary screen, biochemical, fluorescence polarization, M. tuberculosis H37Rv. P9WHR9. inhibition, % at 5.96 µM. hit rate 0.048% among 320,000. AID 2606, 2010; in the data active = inhibition above about 38%;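 also: extracellular domain of Rv3671c used as enzyme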
GDH-TPI inh – GDH-TPI coupling enzyme inhibitors, primary screen, artefact control for M. tuberculosis FBA inhibitor project, biochemical, absorbance, full deck; GDH-TPI coupled enzyme counterscreen, NADH absorbance; inhibition, % at 4.8 µM; hit rate 1.2% among 360,000; AID 588335, 2011; in the data active = inhibition above about 30%
Mtb hypoxia rep – PubChem AID 1159583. hit rate 0.1% among 300,000. M. tuberculosis hypoxia-regulated fluorescent reporter, fluorescence. fluorescence inhibition, % (concentration not given with the values); in the data active = fluorescence inhibition mostly above about 23%, no sharp cut-off; inactive = mostly below about 17%
Mtb UGM inh – M. tuberculosis UGM enzyme inhibitors, primary screen, biochemical, fluorescence polarization, single point; inhibition, % at 10 µM; hit rate 0.06% among 320,000; purified UGM, fluorescence polarization probe displacement; UDP-galactopyranose mutase (Mycobacterium tuberculosis (strain ATCC 25618 / H37Rv)), …; in the data active = inhibition above about 10%, passing the limit was not always enough; inconclusive = no clear call, values can overlap the other calls
Target sequence (P9WIQ1 whole entry, looked up): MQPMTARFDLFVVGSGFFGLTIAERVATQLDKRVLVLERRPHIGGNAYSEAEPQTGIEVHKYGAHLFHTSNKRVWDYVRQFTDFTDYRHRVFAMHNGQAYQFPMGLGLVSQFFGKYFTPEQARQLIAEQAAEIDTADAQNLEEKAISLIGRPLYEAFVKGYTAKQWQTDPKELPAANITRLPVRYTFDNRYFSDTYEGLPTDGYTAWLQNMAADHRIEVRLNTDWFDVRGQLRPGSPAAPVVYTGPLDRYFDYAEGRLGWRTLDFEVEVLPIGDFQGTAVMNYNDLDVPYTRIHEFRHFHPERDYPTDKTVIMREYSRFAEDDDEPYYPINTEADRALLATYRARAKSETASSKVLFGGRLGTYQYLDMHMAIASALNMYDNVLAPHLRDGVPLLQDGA
Numbers stand for hits; . = inactive; ? = inconclusive; / = no result given; + = active, no number.

SMILES	Mtb FBA inh	FadD28 binding	Rv3671c protease	GDH-TPI inh	Mtb hypoxia rep	Mtb UGM inh
CCCSc1nc2sc3c(c2c(=O)[nH]1)CCN(Cc1ccccc1)C3	86	.	.	.	/	.
CN(C)/C=C/C(=O)c1ccccc1	.	.	.	49	.	.
C=CCn1c(O)c(N=NC(=O)CNC(=O)/C=C/c2ccco2)c2ccccc21	.	.	.	35	.	.
CCn1c(C)nc2cc(C(=O)N/N=C(\C)c3ccc(N4CCOCC4)cc3)ccc21	.	.	.	.	/	.
COc1ccc(/C=[N+](\[O-])C2N(c3ccccc3)C(=S)SC2(C)C)cc1OC (stereo not given)	.	.	.	32	.	.
CC1=CN2C(=NC(=O)CC2(C)C(=O)N(CC(=O)NC2CCCC2)c2ccccc2C)C=C1 (stereo not given)	147	.	.	.	.	.
CC(=O)C1C2c3ccccc3OC1(C)N=c1s/c(=C/c3cnn(C)c3)c(=O)n12 (stereo not given)	.	.	.	38	/	.
O=C(O)C1Nc2c(O)cccc2C2C=CCC12 (stereo not given)	.	15	.	.	.	.
COc1ccccc1C(=O)Nc1nc2cc3c(cc2s1)OCCO3	.	.	.	.	.	.
Nc1nc2c(C(=O)N3CCOCC3)nnn2c2ccccc12	117	.	.	.	.	.
Clc1cccc(-c2ccc(/C=N/n3cnnc3)o2)c1	.	.	.	50	/	.
CCC1=C(OC(=O)N(CC)CC)N2C(=O)OC(=NCC(=O)OC)[C@]2(C)C2C1=CCC1C(=O)N(CC)C(=O)C12 (stereo not given in full)	/	/	/	/	.	/
S=c1[nH]nc(-c2ccncc2)n1N=Cc1cccc(Cl)c1	/	/	/	/	.	/
C=CCn1c(O)c(N=NC(=O)CNC(=O)/C=C/c2ccc(OC)cc2)c2ccccc21	.	.	.	38	.	.
COc1ccc(/C=C2/C(=O)N(Cc3ccco3)C(=O)N(C(C)C)C2=O)cc1	.	9.5	.	.	.	.
CC=C(C)C(=O)OC1CC(C)(C)CC2C3=CCC4[C@@]5(C)CCC(OC6OC(C(=O)O)C(O)C(OC7OCC(O)C(O)C7OC7OC(CO)C(O)C(O)C7O)C6OC6OC(CO)C(O)C(O)C6O)[C@@](C)(CO)C5CC[C@]4(C)[C@]3(C)CC(O)[C@@]12CO (stereo not given in full)	/	/	/	/	.	/
CCN1C(=O)C2C(c3ccc(-c4cccc(Cl)c4)cc3)N[C@@](Cc3ccccc3)(C(=O)OC)C2C1=O (stereo not given in full)	/	/	/	/	.	/
COc1ccc2c3c([nH]c2c1)C(C)=NCC3	.	.	.	.	.	.
N=c1c(C(=O)NCc2ccc3c(c2)OCO3)cc2c(=O)n3ccccc3nc2n1Cc1cccnc1	.	.	.	.	.	.
O=C1CCN(CCc2ccccc2)CCN1C(CO)Cc1ccccc1 (stereo not given)	/	/	/	/	.	/
Cc1cc(/C=C2/C(=O)NN(c3ccccc3)C2=O)c(C)n1-c1ccc(O)cc1	.	.	.	.	.	.
O=C1C(=O)N(CCO)C(c2ccccc2[N+](=O)[O-])/C1=C(\O)c1ccccc1 (stereo not given)	.	.	.	.	.	.
CCCCOc1ccc(-c2nnn(CC(=O)c3c[nH]c4ccccc34)n2)cc1	.	.	.	.	.	.
O=c1c2ccccc2nc(C=Cc2cccc([N+](=O)[O-])c2)n1CCCO	/	/	/	/	.	/
O=C(c1ccc([N+](=O)[O-])o1)N1CCc2ccccc2C1	.	.	.	.	47	.
SMILES	Mtb FBA inh	FadD28 binding	Rv3671c protease	GDH-TPI inh	Mtb hypoxia rep	Mtb UGM inh
Cn1c2ccccc2c2cc(/C=N/NC(=O)c3ccccc3F)ccc21	.	.	.	47	/	.
C#CCSc1nc(C)cc(C(=O)OCC)c1C#N	.	.	.	.	.	.
CN(/N=C/c1ccccc1O)C(=S)c1ccccc1	.	.	.	32	/	.
COc1ccc(C(=O)Nc2ccc(C(C)=NNC(=O)c3ccccc3O)cc2)cc1OC	/	/	/	/	.	/
Nc1nccnc1C(=O)OCC(=O)c1ccc[nH]1	165	.	.	.	.	.
COc1cc(/C=C/c2cc(OC(C)=O)c3ccccc3n2)c(OC(C)=O)c([N+](=O)[O-])c1	.	.	.	37	.	.
c1ccc2nc(-c3nc4ccccc4[nH]3)ccc2c1	.	.	.	36	.	.
O=C(NCc1ccccc1CN1CCOCC1)c1ccc(-n2cccn2)cc1	.	.	.	.	.	.
CCn1c(SCC(=O)NC2CCCCC2)nnc1-c1cccs1	.	.	.	.	.	.
COc1ccc(-c2nc(C#N)c(NCC3CCCO3)o2)cc1OC (stereo not given)	180	.	.	.	.	.
COC(=O)C1=CN(Cc2ccccc2)C=C(C(=O)OC)C1c1ccc(O)c(OC)c1	.	.	.	.	.	.
Cc1ccccc1C(=O)N/C(=C/c1ccc(-c2cccnc2Cl)o1)C(=O)NCCCN1CCN(C)CC1	.	.	.	39	.	.
COc1ccc(NC(=S)NNc2ccc(S(=O)(=O)Nc3ccccc3C(=O)O)cc2[N+](=O)[O-])cc1	.	22.5	.	40.5	.	.
COc1cc(/C=N/N2C(=O)CSC2=S)ccc1O	.	.	.	38.4	/	.
COCC=CC1=CC2=CC(=O)C(C)(OC(=O)c3cnc4ccccc4n3)C(=O)C2=CN1CCCOC(C)C (stereo not given)	/	/	/	/	.	/
CCOC(=O)NN=C/C=C/c1ccccc1	/	/	/	/	.	/
Cc1c(N2C(=O)CS/C2=N\N=C\c2ccccc2O)c(=O)n(-c2ccccc2)n1C	.	.	.	31.6	/	.
CC(C)Sc1nc2c(c(=O)n(C)c(=O)n2C)n1Cc1ccc(Cl)cc1	.	.	.	.	38	.
COc1cc(/C=N/NC(=O)c2cc(-c3ccco3)nc3ccccc23)cc(OC)c1O	.	.	.	47	/	.
CCOc1ccc(-c2cc(C)[n+](CCc3ccc(OC)c(OC)c3)c(-c3ccc(OCC)cc3)c2)cc1	.	.	/	31	/	.
C=CC1c2cccc(C)c2N(S(=O)(=O)c2ccc(C)cc2)C(c2ccc(OC(C)=O)cc2)C1(C#N)C#N (stereo not given)	/	/	/	/	.	/
COc1cc(C(=O)NCC(=O)OCC(=O)Nc2ncc(Cl)cc2Cl)cc(OC)c1OC	.	.	.	.	.	.
Cc1ccc2c(c1)C1C(CO2)C(c2ccccc2)[C@]2(C)C(=O)NCC(=O)N12 (stereo not given in full)	/	/	/	/	.	/
O=C(NCC1CC1)C1Cc2c(-c3cccc(F)c3)ccnc2O1 (stereo not given)	.	.	/	.	/	/
COC(=O)CC1c2cc(F)ccc2S(=O)(=O)N1c1ccccc1 (stereo not given)	/	/	/	/	.	/
SMILES	Mtb FBA inh	FadD28 binding	Rv3671c protease	GDH-TPI inh	Mtb hypoxia rep	Mtb UGM inh
COc1ccc([N+](=O)[O-])cc1C=NNC(=O)Cc1ccccc1	/	/	/	/	.	/
Cc1cc(=O)[nH]c(N/N=C/c2ccc(-c3ccc(F)cc3)o2)n1	.	.	.	37	/	.
CCN(CC)c1nc(N)c2c(N)n(-c3ccccc3C)c(=S)c(C#N)c2c1C#N	.	8.3	.	44	.	.
Nc1nc2nccc(-c3ccc(Cl)cc3)n2n1	+	.	.	33.9	/	.
CC(=O)Oc1ccc2occ(/C=N/c3cc(=O)[nH]c(=S)[nH]3)c(=O)c2c1	.	.	.	39	/	.
Cc1ccc(C=Nn2c(C)nc3ccccc3c2=O)o1	/	/	/	/	.	/
CCOC(=O)C(=NO)C(C)=NNC(=O)C(=O)Nc1ccc(Cl)cc1	/	/	/	/	.	/
O=c1c2c(-c3cccs3)csc2ncn1N=Cc1ccc(OC(F)F)cc1	/	/	/	/	.	/
N#Cc1c(C(F)(F)F)cc(-c2cccc(Cl)c2)[nH]c1=O	156	.	.	.	.	.
COc1ccc(N=C2S/C(=C\c3ccco3)C(=O)N2CC(C)C)cc1	.	.	.	.	/	.
O=C(Nc1ccccc1)C1=CC(c2ccc(C(F)(F)F)cc2)CC(OCCCCO)O1 (stereo not given)	/	/	/	/	.	/
CNC(=C[N+](=O)[O-])NCCSCc1ccc(CN(C)C)o1	/	/	/	/	.	/
